Molecules are shown by their SMILES. Among all 69,000 compounds or so, about 950 (1.4%) showed an effect of 50% or more. Only a selection was taken, and strong results are over-represented in it overall.

For this test, the system named is Mycobacterium tuberculosis. The test can be described thus: Cornell M. t heat shock assay. Note: in the data most compounds retested in dose-response had high values. It is filed as functional, organism-based. Further details: dose or concentration left out as unconfirmed.
Take `O=c1cc(CN2C[C@H]3CC[C@@H]2CN(Cc2ccccc2)C3)[nH]c(=O)[nH]1`: the “Percent Effect” value is listed as -10.28%.

`CC(=O)N1N=C(c2ccccc2)OC1C(=O)NCCc1cccc(F)c1` (stereo not drawn): the “Percent Effect” value is recorded as 26%.

Consider `CCCn1cnnc1CNC(=O)C1COc2ccc(OC)cc2C1` (stereo not drawn), for which the “Percent Effect” value worked out at -18.38%.

`CCCC(O)CN1CC(C)(C)CN(C(=O)CCc2ccccc2)CC1=O` (stereo not drawn): the “Percent Effect” value is 10.24%.

For the molecule `COCCC(=O)N1CC[C@@H](N2CCOCC2)[C@@H]1Cc1ccccc1.O=C(O)C(F)(F)F`, the “Percent Effect” value turned out to be -10.34%.

With `O=S(=O)(C/C=C/c1ccccc1)Cc1nc(C2CC2)no1`, the “Percent Effect” value came out at 19.84%.

`COc1ccccc1N1CCC(CNCc2cccc(OC)c2OC)C1` (stereo not drawn): the “Percent Effect” value was found to be 81.84%.

With `O=C(O)C(F)(F)F.O=C(c1cccc(O)c1)N1CCC2(CCN2c2ncccn2)C1` (stereo not drawn), the “Percent Effect” value is given as 1.113%.

Turning to `CC(C)Oc1ncnc2c1CCN(Cc1cccs1)CC2`, the “Percent Effect” value is recorded as 17.98%.

As for `O=C(NC[C@]12COC[C@H]1CN(C1CCOCC1)C2)c1ccco1.O=C(O)C(F)(F)F`, the “Percent Effect” value is reported as -7.738%.

For the molecule `CO[C@@H]1CC[C@H]2[C@H]1OCCN2CC1CC1.O=C(O)C(F)(F)F`, the “Percent Effect” value is recorded as -34.92%.

Take `CC[C@@H]1N(Cc2ccco2)CCC[C@]12CCC(=O)N2C.O=C(O)C(F)(F)F`: the “Percent Effect” value is recorded as -19.47%.

As to `CN(C)C(=O)c1ccc2c(c1)N(C)C(CC(=O)NCc1ncc[nH]1)CO2` (stereo not drawn), the “Percent Effect” value is listed as -1.035%.

On to `C=C1C(C)(C)[C@H]2CC[C@]1(C(=O)N1CCC(n3cc(CCO)nn3)CC1)C2`, for which the “Percent Effect” value was -7.185%.

Take `O=C(O)C(F)(F)F.O=C(O)C(F)(F)F.c1cncc(OCC2CN(Cc3ccsc3)Cc3nccn3C2)c1` (stereo not drawn): the “Percent Effect” value turned out to be -18.26%.

In the case of `CCc1c(C)nc(-n2nc(C3CC3)cc2NC(C)=O)[nH]c1=O`, the “Percent Effect” value came out at -4.817%.

For the molecule `Cc1cc(C)n(C2CN(Cc3nc4cc(Cl)ccc4n3C)C2)n1`, the “Percent Effect” value amounted to 97.92%.

Regarding `Fc1ccc(N2CCCN(c3ccc(Cn4ccnc4)cn3)CC2)cc1`, the “Percent Effect” value is given as 107.2%.

As to `COC(=O)C(NC(=O)c1ccc(NC2CC2)nc1)c1ccccc1` (stereo not drawn), the “Percent Effect” value is 51.61%.

As for `CC(C)CCN1C[C@H]2C[C@H](C(=O)N3CCCC3)[C@@H](C1)O2.O=C(O)C(F)(F)F`, the “Percent Effect” value was 37.85%.

As for `O=C(NCC1CC1)[C@@H]1C[C@@H]2CCN(Cc3ccoc3)C[C@@H]2O1`, the “Percent Effect” value is -11.78%.

As to `Cc1csc(CN2CCn3c(COc4cccnc4)cnc3C2C)n1.O=C(O)C(F)(F)F.O=C(O)C(F)(F)F` (stereo not drawn), the “Percent Effect” value is 18.26%.

Regarding `COc1ccc(C(CNS(=O)(=O)c2cn(C)nc2C)N2CCCC2)cc1.Cl` (stereo not drawn), the “Percent Effect” value is listed as -8.275%.

`Cc1noc(NC(=O)c2ccc(OC(F)(F)F)cc2)n1`: the “Percent Effect” value stood at 102.9%.

Turning to `COc1ccccc1C(=O)N1CCOC2(CCCN(C(C)=O)C2)C1` (stereo not drawn), the “Percent Effect” value came out at 71.6%.

As for `CC(=O)Nc1nc(-c2ccccc2)c[nH]1`, the “Percent Effect” value is -15.03%.

On to `CN1CCC(CNC(=O)c2cccc(NC(N)=O)c2)c2ccccc21` (stereo not drawn), for which the “Percent Effect” value stood at 13.83%.

As to `CCc1cc(N2CCC(n3cc(C(=O)NC4CC4)nn3)CC2)ncn1`, the “Percent Effect” value is listed as 51.27%.

As for `CC(Cn1cccn1)NCc1nc(-c2cccs2)no1` (stereo not drawn), the “Percent Effect” value is on record as 22.29%.

As to `Cc1cccc(CNC(Cc2ccsc2)c2nccs2)n1` (stereo not drawn), the “Percent Effect” value was determined as 101.9%.

Consider `O=C(O)C(F)(F)F.O=C(O)C(F)(F)F.O=C(O)C(F)(F)F.c1ccc(CN2CC[C@@H]3O[C@H](COCc4ccncc4)CC[C@@H]32)nc1`, for which the “Percent Effect” value amounted to 5.621%.

Take `Cc1nn(C(C)C)c(C)c1NC(=O)c1ccccc1`: the “Percent Effect” value was determined as -7.424%.

On to `Cc1ccccc1N1CCN(c2ccncn2)C(C)C1` (stereo not drawn), for which the “Percent Effect” value is 56.56%.

Consider `COCCN1C[C@@H]2CN(Cc3ccc(C)s3)CCC[C@]2(C(=O)O)C1.O=C(O)C(F)(F)F.O=C(O)C(F)(F)F`, for which the “Percent Effect” value is recorded as -29.4%.

Regarding `Cc1cnn(CC2CCCN2CC(=O)Nc2cc(C)on2)c1` (stereo not drawn), the “Percent Effect” value is on record as -31.38%.

`Cc1cccc(CN2CCC3(CC2)CN(c2cccnc2)C(=O)CO3)n1.O=C(O)C(F)(F)F.O=C(O)C(F)(F)F`: the “Percent Effect” value was -14.12%.

For `CC(C)n1cnc2ccc(NC(=O)CCCn3cccn3)cc2c1=O`, the “Percent Effect” value is given as -15.69%.

With `Fc1ccccc1-c1nc(CNCCn2cccn2)cs1`, the “Percent Effect” value is reported as 20.44%.

For `CCNC(=O)NCc1ccccc1NS(=O)(=O)c1ccccc1`, the “Percent Effect” value is on record as 35.07%.

In the case of `Cl.O[C@@H]1CN(Cc2cccc(F)c2)CC[C@H]1NCc1ccccn1`, the “Percent Effect” value was 14.29%.

As for `Cc1nc(C2CCN(C)CC2)cc(N2CCOc3ccc(Cl)cc3C2)n1`, the “Percent Effect” value is -13.3%.

For the molecule `CCc1nnc2n1CCN(Cc1ncc(-c3ccccc3)o1)C2`, the “Percent Effect” value came to 76.57%.

Turning to `O=C(N[C@H]1CCCC[C@@H]1O)c1cccc(-c2nc3ccccc3[nH]2)c1`, the “Percent Effect” value was determined as 55.91%.

For `CNC(=O)COC1COC2(CCN(Cc3cccnc3)CC2)C1.O=C(O)C(F)(F)F` (stereo not drawn), the “Percent Effect” value was 22.59%.

With `CCOC1COC2(CCN(Cc3ccc(C)cc3)CC2)C1.O=C(O)C(F)(F)F` (stereo not drawn), the “Percent Effect” value was -2.769%.

In the case of `COc1ccc(CN2CCc3c(nc(-c4ccccn4)[nH]c3=O)C2)cc1`, the “Percent Effect” value is listed as 89.16%.

As for `Cc1ccc(C(=O)N2CCc3c(CNc4ncccn4)cncc3C2)o1.Cl`, the “Percent Effect” value is listed as -7.52%.

Regarding `O=C(O)CCCC(=O)N1CCC(c2noc3cc(F)ccc23)CC1`, the “Percent Effect” value is 20.09%.

For the molecule `O=C(c1cc(COc2ccc3c(c2)OCO3)[nH]n1)N1CCOCC1`, the “Percent Effect” value is given as 27.44%.

Take `O=C1CN(C(=O)c2ccc(Cl)cc2)CC(O)CN1Cc1cccs1` (stereo not drawn): the “Percent Effect” value was 16.61%.

In the case of `O=C(N1CCCCC1)N1CCN(CC(O)c2ccccc2)CC1` (stereo not drawn), the “Percent Effect” value is -21.19%.

For the molecule `CC(C)CN1C[C@@H]2CN(C(=O)c3cccn3C)C[C@@H]2C1=O`, the “Percent Effect” value stood at 1.08%.

For the molecule `Cc1cccc(NC(=O)N2CCCn3cnc(CN(C)C(C)C)c3C2)c1.O=C(O)C(F)(F)F`, the “Percent Effect” value is given as -43.51%.

On to `CCOCC(=O)Nc1ccc(-n2ccc(C(N)=O)n2)cc1`, for which the “Percent Effect” value was 15.42%.

Regarding `CC(C)(C)c1n[nH]cc1CNC1CCC(C(F)(F)F)CC1.Cl` (stereo not drawn), the “Percent Effect” value is listed as -43.27%.

As for `O=C(O)C(F)(F)F.O=C(O)C(F)(F)F.O=C(O)C(F)(F)F.c1cncc(CN2CC[C@@H]3O[C@H](COCCN4CCCC4)CC[C@@H]32)c1`, the “Percent Effect” value is reported as -18.74%.

Regarding `CO[C@H]1C[C@@H]2CN(C(=O)c3cc4ccc(F)cc4[nH]3)C[C@@H]2C1`, the “Percent Effect” value was 35.64%.

Consider `CC(C)N(C)CC(=O)NC1CCc2nccn2C1` (stereo not drawn), for which the “Percent Effect” value was -3.465%.

Turning to `COc1cc(CN2CCCC2)ccc1OC12CCCN(CC1)C2` (stereo not drawn), the “Percent Effect” value came out at -26.73%.

As to `CC(=O)NCC(=O)N1Cc2nccn2CC(COc2cccnc2)C1.O=C(O)C(F)(F)F` (stereo not drawn), the “Percent Effect” value is given as -35.06%.

Turning to `COCCN1CCOCC12CCN(C(=O)c1cccnc1)CC2.O=C(O)C(F)(F)F`, the “Percent Effect” value was -43.19%.

`Cn1ccnc1-c1noc(NCc2ccccc2)n1`: the “Percent Effect” value is reported as -11.975%.

Consider `Cn1ncc2ccc(C3CCCN(Cc4cccs4)C3)nc21` (stereo not drawn), for which the “Percent Effect” value is reported as 13.99%.

Consider `O=C(O)C(F)(F)F.O=C(c1cnccn1)N1C[C@@H]2C[C@@H](c3nc(C4CC4)cs3)O[C@@H]2C1`, for which the “Percent Effect” value is 1.274%.

For the molecule `CC(C)Cc1cc(C(=O)NCC(O)CN2CCCCCC2)on1` (stereo not drawn), the “Percent Effect” value is given as -12.74%.

As for `CCC(C)NC(=O)Cn1ccc2c(C)nn(CC)c2c1=O` (stereo not drawn), the “Percent Effect” value is on record as -10.24%.

On to `CCCn1cc(-c2cc(-c3cnc(OC)nc3)c(C#N)c(N)n2)c(C)n1`, for which the “Percent Effect” value came to 100.5%.

As for `CSCC(=O)Nc1ncn(Cc2cccc(Br)c2)n1`, the “Percent Effect” value is given as -31.04%.

As to `Cc1nnsc1CN1C[C@H]2CC[C@@H]1CN(Cc1ccccn1)C2`, the “Percent Effect” value was -2.005%.

`CSc1[nH]nc(NC(=O)c2ccccc2)c1C#N`: the “Percent Effect” value was -4.998%.

For `CCN1CCN(C)C(=O)C12CCN(C(=O)Cc1ccccn1)CC2.O=C(O)C(F)(F)F`, the “Percent Effect” value was determined as 3.493%.

As to `Cc1cc(C)cc(CNC(c2ccccc2)c2nccn2C)c1` (stereo not drawn), the “Percent Effect” value came to 112.3%.

Regarding `CS(=O)(=O)N1CCOCC2(CCN(c3ccccn3)C2)C1.O=C(O)C(F)(F)F` (stereo not drawn), the “Percent Effect” value is reported as -2.08%.

Consider `CNS(=O)(=O)c1cccc(S(=O)(=O)Nc2ncc(C)s2)c1`, for which the “Percent Effect” value came out at 68.64%.

Consider `CCOCCNc1nc(-c2ccncc2)nc2c1CCNCC2`, for which the “Percent Effect” value is listed as -10.32%.

With `CN1CCN(Cn2nc(-c3cccs3)ccc2=O)CC1`, the “Percent Effect” value was 6.699%.

Take `COCCCNC(=O)c1cn(C(C)(C)C)c2ncccc12`: the “Percent Effect” value was determined as 50.28%.

Take `COCC(=O)NC(C)Cc1ccc(Br)cc1` (stereo not drawn): the “Percent Effect” value came out at 38.61%.

Regarding `O=C(NCc1ccco1)Nc1cccc(S(=O)(=O)C(F)F)c1`, the “Percent Effect” value is reported as 31.42%.

As to `O=C(CN1C[C@H]2CC[C@@H]1CN(Cc1ccccn1)C2)Nc1ccccc1`, the “Percent Effect” value is 12.62%.

For `COc1cc(CNC(C)Cn2cccn2)cc(OC)c1` (stereo not drawn), the “Percent Effect” value was -10.57%.

Regarding `O=C(O)C(F)(F)F.c1cnc(N2CCC3(CC2)CN(CC2CC2)c2ccccc23)nc1`, the “Percent Effect” value worked out at 54.56%.

Take `CC(NC(=O)CCn1c(=O)oc2ccccc21)c1ccccn1` (stereo not drawn): the “Percent Effect” value was -6.717%.

Regarding `O=CO.c1cc2nccc(CC3CCCN(C4CCOCC4)CC3)c2cn1` (stereo not drawn), the “Percent Effect” value was -0.8025%.

In the case of `COc1ccc(CNCc2ccnc(N3CCCC3)c2)c(OC)c1.Cl`, the “Percent Effect” value is given as 15.53%.

As for `Cc1nc(C2CN(Cc3scnc3C)CCO2)cc(N(C)C)n1` (stereo not drawn), the “Percent Effect” value came to -20.95%.

In the case of `O=C(O)C(F)(F)F.c1cc(COC[C@H]2CCC[C@]23CNCCO3)ccn1`, the “Percent Effect” value is reported as 31.7%.

As to `NC(=O)N1CCC2(CCN(C(=O)c3cccnc3)CC2)C1.O=C(O)C(F)(F)F`, the “Percent Effect” value amounted to -5.676%.

For the molecule `O=C(O)C(F)(F)F.O=C(O)C(F)(F)F.c1cncc(-c2ccc3c(c2)CCC32CCN(Cc3ccco3)CC2)c1`, the “Percent Effect” value is recorded as 104%.

Turning to `NC(=O)Cc1ccc(OCc2noc(C(=O)N3CCCC3)n2)cc1`, the “Percent Effect” value is -10.23%.

On to `CS(=O)(=O)c1ccc(C(=O)N2CCCC(n3ccnc3)C2)cc1` (stereo not drawn), for which the “Percent Effect” value came to 8.305%.

As to `Cc1cc(C2CCC2)nc(N2CCC3(CCNC(=O)CC3)CC2)n1`, the “Percent Effect” value was 9.358%.

As to `O=C(c1c[nH]c2ccccc2c1=O)N1CCSCC1`, the “Percent Effect” value is 105.4%.

Source of the values: ChEMBL document CHEMBL3988442, “University of Dundee, Small-Polar-MMV Screening Library” (2021).
